ChEMBL document CHEMBL3988442, “University of Dundee, Small-Polar-MMV Screening Library” (2021)
Screen size: about 48,000 compounds; about 13,000 (27%) showed an effect of 50% or more. Some of the results follow.

test system: Wolbachia pipientis; test: Anti-Wolbachia Cell-Based Screen; type: functional; design: scale not given: in the data most compounds retested in dose-response had high values; conditions: 5 µM

Structure (SMILES)	Percent Effect [%]
CNC(=O)c1cccc(CC2COCCN(Cc3ccc(C)o3)C2)n1 (centres undefined)	193.8
CN(C)CCCn1ccnc1C1CCCN(c2cc(N)ncn2)C1 (centres undefined)	-5.782
COc1ccc(OC)c(CNCc2ccnc(N3CCOCC3)c2)c1	119.2
O=C1CCC(=O)N1CCN1CCN(c2cc(F)ccc2F)CC1	-16.23
CCSCCC(=O)Nc1ncn(CC(=O)NCc2ccccc2)n1	1.311
O=C(NCc1cn2c(n1)CN(Cc1ccccn1)CC2)C1CCC1.O=C(O)C(F)(F)F.O=C(O)C(F)(F)F	-6.874
Cc1cc(C[S+]([O-])CC(=O)NCc2ccccc2)no1 (centres undefined)	111.1
c1c(CN2CCCCC2)nc2n1CCN(CC1CC1)C2	5.412
Cc1noc(C)c1C(=O)Nc1ccc2ncn(CC(C)C)c(=O)c2c1	120.5
Cc1cc(=O)c2ccccc2n1CC1CCCN(C)C1 (centres undefined)	-3.698
Cc1nonc1CN(C)CC1(O)CCCN(CCC2CCCCC2)C1=O (centres undefined)	3.713
CCC(Nc1nc(C(F)(F)F)nc2ccccc12)C(=O)O (centres undefined)	14.92
O=C(NC1CC1)C1CCc2nnc(-c3cccc(C(F)(F)F)c3)n21 (centres undefined)	107.7
O=C(Cc1cccc(F)c1F)N1CCOC(c2cccc(O)c2)C1 (centres undefined)	-10.07
COc1cccc(C(O)CN2CCN(c3cccc(C)c3)CC2)c1 (centres undefined)	140.6
CN(C)c1cccc(C2CCCN2c2nc3c(cnn3C)c(=O)[nH]2)c1 (centres undefined)	1.208
CCOCCCC(=O)N(C)C(c1cccc(F)c1)c1ccccn1 (centres undefined)	89.97
CCC(=O)N1CCCCC1c1nc(CN(C)C(C)=O)cc(N(C)C)n1 (centres undefined)	86.02
Cc1ccc(CNCCOc2ccc(S(C)(=O)=O)cc2)cc1	14.5
O=c1ccncn1Cc1csc(C2CC2)n1	-22.65
Cc1ccc(CN2CC[C@@H](N(C)C(C)C)[C@@H]2Cc2ccccc2)o1	-15.45
Cc1c(-c2cc(-c3cnn(C)c3C)n(CC(=O)NC3CC3)n2)cnn1C	78.99
CC1CCN(C(=O)c2ccn(COc3ccc(F)cc3)n2)CC1	3.69
CN(Cc1cnn(C)c1)C(=O)C1COCC(=O)N1Cc1ccccc1 (centres undefined)	16.93
CC(C)NS(=O)(=O)c1cc(C(=O)O)cc(-c2ccccc2C#N)c1	4.012
CC(c1ccco1)N(C(=O)COc1ccc(C#N)cc1)C1CC1 (centres undefined)	1.408
CN1CC2(CCN(C(=O)C3CCC3)CC2)COc2ccccc2S1(=O)=O	97.81

Structure (SMILES)	Percent Effect [%]
Cc1cccc(COC[C@]23COC[C@H]2CN(C(=O)c2ccsc2)C3)n1	4.122
O=C(NCC1CC1)C12CC(CN1Cc1nccs1)C2	-8.528
Cc1cc(C)n2nc(C(=O)N3CCCC4(CCOC4)C3)cc2n1 (centres undefined)	-5.928
CC1CCCN(C(=O)Cn2cc(I)cn2)C1 (centres undefined)	2.299
Cc1cnn(C2CN(CC(O)Cn3cccn3)C2)c1 (centres undefined)	-31.52
Cc1nccn1CCC1CCCCN1Cc1cnc(N(C)C)nc1 (centres undefined)	-18.73
CN1CCN([C@@H]2CCN(CC3=Cc4cc(Cl)ccc4OC3)C[C@H]2O)CC1	-16.81
O=C(c1cccc(-n2cccn2)c1)N1CCOC(CCO)C1 (centres undefined)	-0.5625
CC(C)n1cnc2c(-c3cccnc3)nc(C3CCNCC3)cc21.Cl.Cl	-47.69
CN(C)CC(=O)N1Cc2ncn(C)c2C(COCC2CCOCC2)C1 (centres undefined)	11.09
CN(C)CCC1CCCCN1Cc1cnn(C)c1C1CC1 (centres undefined)	-0.7786
Cc1cc(C)n(C2CCCN(C(=O)c3cccc4[nH]ncc34)C2)n1 (centres undefined)	4.56
CC(=O)Nc1cccc([C@H]2C[C@@H](NC(C)=O)CCO2)c1	88.4
O=C(c1cnccn1)N1CCC2(CC1)C(=O)NCC2c1ccccc1 (centres undefined)	-11.37
Cc1occc1C(=O)N1CCC2(CC1)CC(c1cccnc1)C(=O)N2C (centres undefined)	-9.568
Cc1ccc(N2CCCC(N3CCC(N(C)C)CC3)C2=O)cc1 (centres undefined)	3.726
CC(=O)N[C@@H]1CN(C(=O)c2cc3sccc3[nH]2)C[C@H]1c1ccc(C)o1	26.08
CCC[C@]12CN3C[C@](CCC)(CN(C1)C3c1[nH]c(=O)[nH]c(=O)c1C)C2=O (some centres undefined)	113.9
COCC(C)NC(=O)CCCn1cnc2ccccc2c1=O (centres undefined)	133.1
CCOc1ccc(C#N)cc1NCC(=O)OC	115.5
Cc1nc(COCC2CN(C(N)=O)Cc3nccn3C2)cs1.O=C(O)C(F)(F)F (centres undefined)	114.2
COc1ncccc1NC(=O)N(Cc1ccccn1)C1CC1	99.69
COCCCNC(=O)CCn1nc(C)c2ccccc21	5.056
O=C(C1CCOCC1)N1CCC2(CC1)CC(Oc1ccccc1)CO2 (centres undefined)	2.022
N#Cc1ccc(N2CCCN(C(=O)CC3CCCO3)CC2)cc1 (centres undefined)	5.693
CC(C)N(C)S(=O)(=O)N(C)Cc1cnn(Cc2ccccc2)c1	-14.36
O=C(O)C(F)(F)F.O=S(=O)(C1CC1)N1C[C@H]2CCC[C@@]2(COc2ccccn2)C1	2.736
